Laboratory results as given in PubChem BioAssay (Tox21).
Several values for one entry are separate records, joined by “and”; a condition that tells them apart may be missing. Equal values may be shown once. Results filed as inconclusive are left out. Activity calls are given as the source filed them. Calls come from the whole dose curve.

Columns and labels:
[1] = target: Acetylcholinesterase (Homo sapiens) (UniProt P22303); experiment: Acetylcholinesterase (AChE) small molecule antagonists: colormetric cell-based qHTS assay (AID 1347395); note: nearly all actives have a fitted effect of over 30% in size; note: potency is the fitted concentration of half-maximal effect
Chain of Acetylcholinesterase (Homo sapiens) (P22303 whole entry, looked up): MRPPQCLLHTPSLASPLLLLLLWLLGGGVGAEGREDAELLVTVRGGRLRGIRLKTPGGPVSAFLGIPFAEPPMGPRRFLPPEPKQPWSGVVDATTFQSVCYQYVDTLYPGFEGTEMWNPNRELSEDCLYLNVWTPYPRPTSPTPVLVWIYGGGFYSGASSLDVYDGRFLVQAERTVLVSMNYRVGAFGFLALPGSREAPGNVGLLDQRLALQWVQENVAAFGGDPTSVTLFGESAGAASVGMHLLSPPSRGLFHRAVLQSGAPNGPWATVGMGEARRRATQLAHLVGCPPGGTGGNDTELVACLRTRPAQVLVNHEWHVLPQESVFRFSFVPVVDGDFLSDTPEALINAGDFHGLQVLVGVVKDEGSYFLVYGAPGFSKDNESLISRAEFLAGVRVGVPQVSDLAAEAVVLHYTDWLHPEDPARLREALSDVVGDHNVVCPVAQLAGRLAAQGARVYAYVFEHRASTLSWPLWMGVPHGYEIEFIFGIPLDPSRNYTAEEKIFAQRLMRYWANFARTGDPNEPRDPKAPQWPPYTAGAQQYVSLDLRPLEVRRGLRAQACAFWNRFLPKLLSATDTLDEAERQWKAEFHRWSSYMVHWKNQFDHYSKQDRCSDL
Method in brief: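 In this cell-based qHTS, attached SH-SY5Y cells were treated with test chemicals for 30 min, after which acetylthiocholine hydrolysis was followed by DTNB colour development over 90 min at 37 C.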

[2] = target: Acetylcholinesterase (Homo sapiens) (UniProt P22303); experiment: Acetylcholinesterase (AChE) small molecule antagonists: enzyme-based qHTS assay (AID 1347397); details: Potency: AChE enzyme activity inhibition; outcome: AChE enzyme activity inhibition; note: nearly all actives have a fitted effect of over 55% in size; note: potency is the fitted concentration of half-maximal effect
Method in brief: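 Recombinant human AChE (50 mU/mL) preincubated with compound 30 min at room temperature; acetylthiocholine plus DTNB then added, and thiocholine formation read colorimetrically after 10 min at room temperature. DMSO served as vehicle control.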

[3] = target: Acetylcholinesterase (Homo sapiens) (UniProt P22303); experiment: Acetylcholinesterase (AChE) small molecule antagonists: fluorescence cell-based qHTS assay (AID 1347398); details: Potency: AChE activity; outcome: AChE activity; note: nearly all actives have a fitted effect of over 50% in size; note: potency is the fitted concentration of half-maximal effect
Method in brief: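 SH-SY5Y cells (2000/well), attached overnight, incubated with compound 30 min at 37 C. Acetylthiocholine plus Thiolite Green then added for 40 min at room temperature. Thiocholine fluorescence (Ex/Em 490/520 nm) reports cellular AChE activity.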

[4] = target: Acetylcholinesterase (Homo sapiens) (UniProt P22303); experiment: Acetylcholinesterase (AChE) small molecule antagonists: enzyme-based qHTS assay with human liver microsomes (AID 1347399); details: Potency: qHTS inhibition; outcome: qHTS inhibition; note: nearly all actives have a fitted effect of over 60% in size
Method in brief: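 Recombinant human AChE (50 mU/mL in the enzyme mix) and human liver microsomes (0.25 mg/mL final) were preincubated with compound and NADPH (0.25 mg/mL final) for 30 min at 37 C. Acetylthiocholine/DTNB was then added; thiocholine was read colorimetrically after 10 min at room temperature.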
% is set by controls: 0 for no effect and ±100 for the full control effect.

CNCCS(=O)(=O)O
inactive: Potency [1] | Potency [2] | Potency [3] | Potency [4]

CCN(CC)CCCC(C)Nc1ccnc2cc(Cl)ccc12 (configuration not stated)
active: Potency [1] 9.52 µM | Potency [3] 3.79 µM
inactive: activity change, negative = inhibition [2] -3.67% [at 10.5 µM] | activity change, negative = inhibition [4] -0.628% [at 10.5 µM] and -0.0844% [at 23.6 µM]

Nc1ccc(F)cc1F
inactive: Potency [1] | Potency [2] | Potency [3] | Potency [4]

CCN(CC)CCOC(=O)C1(c2ccccc2)CCCC1
inactive: Potency [1] | Potency [2] | Potency [3] | Potency [4]

CC(C)(C)c1cc(CCC(=O)NCCCCCCNC(=O)CCc2cc(C(C)(C)C)c(O)c(C(C)(C)C)c2)cc(C(C)(C)C)c1O
inactive: Potency [1] | Potency [2] | Potency [3] | Potency [4]

CC=O
inactive: Potency [4]
active: Potency [1] 41.8 µM | Potency [2] 74.3 µM | Potency [3] 26.4 µM

COC(=O)Nc1nc2ccc(C(=O)c3ccccc3)cc2[nH]1
inactive: Potency [1] | Potency [2] | Potency [3] | Potency [4]

CC(C(=O)O)c1ccc(CC2CCCC2=O)cc1 (configuration not stated)
inactive: Potency [1] | Potency [2] | Potency [3] | Potency [4]

CC/C=C\CCOC(C)=O
inactive: Potency [1] | Potency [2] | Potency [3] | Potency [4]

CCCCCCCCCOC(=O)c1ccccc1C(=O)OCCCCCCCCC
inactive: Potency [1] | Potency [2] | Potency [3] | Potency [4]

CCCCOCC
inactive: Potency [1] | Potency [2] | Potency [3] | Potency [4]

C=C(C)C(=O)OCC(C)(C)COC(=O)C(=C)C
inactive: Potency [1] | Potency [2] | Potency [3] | Potency [4]

CCNC(=O)C(C)OC(=O)Nc1ccccc1 (configuration not stated)
inactive: Potency [1] | Potency [2] | Potency [3] | Potency [4]

NS(=O)(=O)c1cc(C2(O)NC(=O)c3ccccc32)ccc1Cl (configuration not stated)
inactive: Potency [1] | Potency [2] | Potency [3] | Potency [4]

COC(=O)C1=C(C)NC(C)=C(C(=O)OC(C)(C)CN(C)CCC(c2ccccc2)c2ccccc2)C1c1cccc([N+](=O)[O-])c1 (configuration not stated)
inactive: Potency [1] | Potency [2] | Potency [3] | Potency [4]

CCCCOC(=O)C(C)O (configuration not stated)
inactive: Potency [1] | Potency [2] | Potency [3] | Potency [4]

CCc1ccc(O)c(OC)c1
inactive: Potency [1] | Potency [2] | Potency [3] | Potency [4]

O=CN1CCCCC1
inactive: Potency [1] | Potency [2] | Potency [3] | Potency [4]

O=C1OC(=O)C2C3C=CC(C3)C12 (configuration not stated)
inactive: Potency [1] | Potency [2] | Potency [3] | Potency [4]

CC(=O)[C@H]1[C@H](C#N)C[C@H]2[C@@H]3CC=C4C[C@@H](O)CC[C@]4(C)[C@H]3CC[C@@]21C
inactive: Potency [1] | Potency [2] | Potency [3] | Potency [4]

CC/C=C\CCOC(=O)c1ccccc1
inactive: Potency [1] | Potency [2] | Potency [3] | Potency [4]

N#Cc1ccc(C/C(=N/NC(=O)Nc2ccc(OC(F)(F)F)cc2)c2cccc(C(F)(F)F)c2)cc1
inactive: Potency [1] | Potency [2] | Potency [3] | Potency [4]

Oc1c(Br)cc(Br)c2cccnc12
inactive: Potency [1] | Potency [2] | Potency [3] | Potency [4]

O=C1c2ccccc2C(=O)c2cc(Cl)ccc21
inactive: activity, negative = inhibition [1] -0.634% [at 10.5 µM] | activity change, negative = inhibition [2] -1.23% [at 10.5 µM] | activity change, negative = inhibition [3] 0% [at 10.5 µM] | activity change, negative = inhibition [4] 0.0166% [at 10.5 µM]

C=CC(=O)NC(C)(C)C
inactive: Potency [1] | Potency [2] | Potency [3] | Potency [4]

CCCCNc1ccc(C(=O)OCCOCCOCCOCCOCCOCCOCCOCCOCCOC)cc1
inactive: Potency [1] | Potency [2] | Potency [3] | Potency [4]

C/C=C(\C)C(=O)OCC/C=C\CC
inactive: Potency [1] | Potency [2] | Potency [3] | Potency [4]

C=CC(C)(O)CC/C=C(\C)CCC=C(C)C (configuration not stated)
inactive: Potency [1] | Potency [2] | Potency [3] | Potency [4]

CCOC(C)(C)C
inactive: Potency [1] | Potency [2] | Potency [3] | Potency [4]

C=CC(=O)OCCCl
inactive: Potency [1] | Potency [2] | Potency [3] | Potency [4]

CC(C)(C)NCC(O)COc1cccc2c1C[C@H](O)[C@H](O)C2 (some centres not stated)
inactive: Potency [1] | Potency [2] | Potency [3] | Potency [4]

COc1ccc(/C=C/C(=O)c2ccc(OC)cc2OC)cc1
inactive: Potency [1] | Potency [2] | Potency [3] | Potency [4]

CCc1cccc(C)c1N(C(=O)C(=O)O)C(C)COC (configuration not stated)
inactive: Potency [1] | Potency [2] | Potency [3] | Potency [4]

O=S(=O)(O)c1ccccc1/C=C/c1ccc(-c2ccc(/C=C/c3ccccc3S(=O)(=O)O)cc2)cc1
inactive: Potency [1] | Potency [2] | Potency [3] | Potency [4]

NNc1nc(-c2ccc(N)cc2)cs1
inactive: Potency [1] | Potency [2] | Potency [3] | Potency [4]

COc1ccc(/C=C/c2cc(OC)cc(=O)o2)cc1
inactive: Potency [1] | Potency [2] | Potency [3] | Potency [4]

CC1COc2ccccc2N1 (configuration not stated)
inactive: Potency [1] | Potency [2] | Potency [3] | Potency [4]

CCOC(=O)Nc1ccc2c(c1)N(C(=O)CCN1CCOCC1)c1ccccc1S2
inactive: Potency [1] | Potency [2] | Potency [3] | Potency [4]

O=C(N[C@@H](c1ccccc1)[C@@H]1CCCCN1)c1cccc(C(F)(F)F)c1Cl
inactive: Potency [1] | Potency [2] | Potency [3] | Potency [4]

C=CCOCC(O)CS(=O)(=O)O (configuration not stated)
inactive: Potency [1] | Potency [2] | Potency [3] | Potency [4]

[O-][n+]1cccc(CO)c1
inactive: Potency [1] | Potency [2] | Potency [3] | Potency [4]

Nc1nc(=O)n([C@@H]2O[C@H](CO)[C@@H](O)[C@@H]2F)cc1I
inactive: Potency [1] | Potency [2] | Potency [3] | Potency [4]

Cc1cccc(C)n1
inactive: Potency [1] | Potency [2] | Potency [3] | Potency [4]
